Measurements taken from PubChem BioAssay (Tox21).
Values joined by “and” are separate entries in the source; they are usually repeats but may differ in a detail not shown here. Equal entries are not always repeated. Inconclusive results are not listed. Active and inactive are the calls of the source. The call rests on the fitted dose curve; in most records, active means well fitted cell-killing curve with a large enough effect in the repeat runs; inconclusive means weak or mixed curves, or effect the other way; inactive means no such curve, though single readings can be large or run the other way.

Test: qHTS assay for identifying genotoxic compounds that show differential cytotoxicity against isogenic chicken DT40 cell lines with known DNA damage response pathways - Rev3 mutant cell line (AID 743014); further: nearly all actives have a fitted effect of over 55% in size
Conditions: chicken DT40 Rev3-/- viability, CellTiter-Glo, 40 h; series mostly up to 68.4 µM; activity, negative = cytotoxicity: at the top concentration
Description: National Center for Advancing Translational Sciences [NCATS]
NIH Chemical Genomics Center [NCGC]
U.S. Environmental Protection Agency [EPA]
National Institutes of Environmental Health Sciences [NIEHS]
National Toxicology Program [NTP]
U.S. Food and Drug Administration [FDA]
DNA repair pathways play a critical role in cellular homeostasis by repairing DNA damage induced by endogenous processes and xenobiotics. Isogenic chicken DT40 cell lines deficient in different DNA repair pathways can be used to identify genotoxic compounds and aid in characterizing the nature of the DNA damage induced. Two DNA repair-deficient cell lines with disrupted genes, Rad54/Ku70 or Rev3, were used to screen the Tox21 10K compound library. Possible genotoxicity was based on the presence of a significant increase in cytotoxicity in one or more of the DNA repair-deficient cell lines compared to that observed in the parental DNA repair-proficient cell line. CellTiter Glo viability assay (Promega, Madison, WI) was used to measure cell viability in these cells after compound treatment. This assay includes the data from the Rev3 mutant cell line.
Tox21 Assay Protocol Summary:
300 DT40 mutant cells in 5 uL/well were dispensed into white, solid-bottom 1536-well plates using a Multidrop Combi (ThermoFisher Scientific, Waltham, MA) dispenser. After the assay plates were incubated at 37 C/5% CO2 for approximately 0.5 hour, 23 nL of compounds dissolved in DMSO, positive controls or DMSO only was transferred into the assay plate by a pintool work station (Kalypsys, San Diego, CA). The assay plates were incubated at 37 C/5% CO2 for 40 hours. After 5 uL per well of CellTiter-Glo reagent was added into each well of the assay plates, the plates were incubated for 30 min at room temperature and the luminescence intensity of the plates was measured using a ViewLux (PerkinElmer, Shelton, CT) plate reader.
On the % scale 0 is the no-effect control and ±100 the full control effect; potency means the concentration at half of the fitted maximal effect.

Compound	activity, negative = cytotoxicity	Potency
O=C(OCC(COC(=O)c1ccccc1)(COC(=O)c1ccccc1)COC(=O)c1ccccc1)c1ccccc1	-2.65% (inactive)	
Cc1onc(-c2ccccc2Cl)c1C(=O)N[C@@H]1C(=O)N2[C@@H]1SC(C)(C)[C@@H]2C(=O)O	13.1% [at 31.4 µM] (inactive)	
CO[Si](CCCNc1ccccc1)(OC)OC		15.4 µM (active)
O=C(OC[C@H]1O[C@@H](OC(=O)c2cc(O)c(O)c(OC(=O)c3cc(O)c(O)c(O)c3)c2)[C@H](OC(=O)c2cc(O)c(O)c(OC(=O)c3cc(O)c(O)c(O)c3)c2)[C@@H](OC(=O)c2cc(O)c(O)c(OC(=O)c3cc(O)c(O)c(O)c3)c2)[C@@H]1OC(=O)c1cc(O)c(O)c(OC(=O)c2cc(O)c(O)c(O)c2)c1)c1cc(O)c(O)c(OC(=O)c2cc(O)c(O)c(O)c2)c1		10.6 µM (active) and 16.5 µM (active)
CC[C@H]1O[C@]2(CC[C@@H]1C)C[C@@H]1C[C@@H](C/C=C(\C)C[C@@H](C)/C=C/C=C3\CO[C@@H]4[C@H](O)C(C)=C[C@@H](C(=O)O1)[C@]34O)O2		6.8 µM (active)
Cc1onc(-c2c(Cl)cccc2Cl)c1C(=O)N[C@@H]1C(=O)N2[C@@H]1SC(C)(C)[C@@H]2C(=O)O	2.25% (inactive)	
O=c1[nH]sc2ccccc12		0.433 µM (active)
CCCCCCCC/C=C\CCCCCCCCOCCO		5.62 µM (active)
c1cc(C(c2ccc(OCC3CO3)cc2)c2ccc(OCC3CO3)cc2)ccc1OCC1CO1 (stereo not given)		0.969 µM (active)
C[C@H](CCC(=O)O)[C@H]1CC[C@H]2[C@@H]3CC[C@@H]4C[C@H](O)CC[C@]4(C)[C@H]3CC[C@]12C		inactive
OCCN(CCO)c1nc(N2CCCCC2)c2nc(N(CCO)CCO)nc(N3CCCCC3)c2n1		9.44 µM (active)
O=C(O)c1cc(O)c2c(c1)C(=O)c1cccc(O)c1C2=O	4.32% [at 95 µM] (inactive)	
O=C1C=CC(=O)N1		2.5 µM (active)
CCCCCCCCCCCCCCCCCC[N+](C)(C)Cc1ccccc1		0.777 µM (active)
CCC1=C[C@@H]2CN(C1)Cc1c([nH]c3ccccc13)[C@@](C(=O)OC)(c1cc3c(cc1OC)N(C)[C@H]1[C@@](O)(C(=O)OC)[C@H](OC(C)=O)[C@]4(CC)C=CCN5CC[C@]31[C@@H]54)C2		0.0841 µM (active)
CCCCCCCCCCCCc1ccc(O)cc1		7.7 µM (active)
CCCC(C)c1ccccc1O (stereo not given)		24.3 µM (active)
Clc1ccccc1C(c1ccccc1)(c1ccccc1)n1ccnc1		10.1 µM (active) and 15.4 µM (active)
O=C(Nc1ccc(Oc2ccc(Cl)cc2)c(Cl)c1)c1cc(I)cc(I)c1O	-6.35% (inactive)	
COc1c(C)c2c(c(O)c1C/C=C(\C)CCC(=O)O)C(=O)OC2		0.16 µM (active)

Compound	activity, negative = cytotoxicity	Potency
N#CSc1ccc(N)c([N+](=O)[O-])c1		6.9 µM (active)
CN(C)C(=O)C1(N2CCCCC2)CCN(CC[C@@]2(c3ccc(Cl)c(Cl)c3)CN(C(=O)c3ccccc3)CCO2)CC1		8.07 µM (active)
Oc1c(Cl)cc(Cl)c2cccnc12		3.76 µM (active)
O=C(O)c1ccc(Cl)c(Cl)c1	5.58% (inactive)	
NNc1nc(-c2ccc(N)cc2)cs1		21.7 µM (active)
CCCC/C=C/CCCCO	-19% (inactive)	
Cc1cc(O)c(Cl)c(C)c1Cl		24.3 µM (active)
CCCCCCCCCCCC[N+](C)(C)CCCCCCCCCCCC		3.86 µM (active)
C[C@H]1[C@H]2CC[C@H]3[C@@H]4CC=C5C[C@@H](N(C)C)CC[C@]5(C)[C@H]4CC[C@]23CN1C		11.9 µM (active)
OCc1c[nH]c2ccccc12		51.4 µM (active)
O=S1(=O)CC(Cl)(Cl)C(Cl)(Cl)C1		0.172 µM (active)
O=C(c1ccc(F)cc1)C1CCN(CCn2c(=O)[nH]c3ccccc3c2=O)CC1	0.321% (inactive)	
Cc1ccc(O)c(C(C)(C)C)c1		13.7 µM (active)
O=C(OCC1CO1)C1CCCCC1C(=O)OCC1CO1 (stereo not given)		0.77 µM (active)
O=C(NO)C1(NS(=O)(=O)c2ccc(Oc3ccc(F)cc3)cc2)CCOCC1		30.6 µM (active)
CCc1cc(Cc2cc(CC)c(N)c(CC)c2)cc(CC)c1N		61.1 µM (active)
O=C1Cc2cc(CCN3CCN(c4nsc5ccccc45)CC3)c(Cl)cc2N1		33.5 µM (active) and 26.6 µM (active)
CC(C)(C)NC(=O)[C@@H]1C[C@@H]2CCCC[C@@H]2CN1C[C@@H](O)[C@H](Cc1ccccc1)NC(=O)[C@H](CC(N)=O)NC(=O)c1ccc2ccccc2n1		13.3 µM (active)
CC(C)(C)CC(C)(C)c1ccc(OCCOCC[N+](C)(C)Cc2ccccc2)cc1		841 nM (active) and 968 nM (active)
[Cl][Bi]([Cl])([c]1ccccc1)([c]1ccccc1)[c]1ccccc1		2.16 µM (active)
